Data from PubChem BioAssay AID1159580 (chemical genetic matrix, 2015).
Values joined by “and” are separate entries in the source; they are usually repeats but may differ in a detail not shown here. Identical values can stand only once. Hit rate of the full screen: of about 5,500 compounds, about 2,000 (36%) were called active. About 18% were inconclusive and are not listed. Rule as the data show it: active = normalized growth mostly below about 0.91 (no sharp cut-off); inconclusive = no clear call, values can overlap the other calls; inactive = mostly above about 0.92. Some of the results follow.

Experiment: chemical genetic growth profiling, strain panel (AID 1159580);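 also: tested at 20 µM; growth read once vehicle control cultures reached saturation at 30 °C; 1 = growth at the plate median or of vehicle wells; lower values mean less growth of the strain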
Details: S. cerevisiae deletion strains, growth OD

Measured: normalized growth

CC(=O)OCC(CCn1cnc2cnc(N)nc21)COC(C)=O
inactive: locus YAL013W, strain DEP1, stronger effect = lower value 0.988 | locus YAL021C, strain ccr4, stronger effect = lower value 1.01 | locus YAL026C, strain drs2, stronger effect = lower value 1 | locus YAL030W, strain snc1, stronger effect = lower value 0.982 | locus YBL061C, strain skt5, stronger effect = lower value 0.989 | locus YBR009C, strain hhf1, stronger effect = lower value 1 | locus YBR021W, strain FUR4, stronger effect = lower value 1.01 | locus YBR023C, strain chs3, stronger effect = lower value 0.998 | locus YBR171W, strain sec66, stronger effect = lower value 0.982 | locus YBR229C, strain ROT2, stronger effect = lower value 0.989 | locus YBR231C, strain swc5, stronger effect = lower value 0.971 | locus YBR279W, strain paf1, stronger effect = lower value 0.986 | locus YCL011C, strain gbp2, stronger effect = lower value 0.994 | locus YCL016C, strain dcc1, stronger effect = lower value 0.998 | locus YCL029C, strain bik1, stronger effect = lower value 0.965 | locus YCL061C, strain MRC1, stronger effect = lower value 0.991 | locus YCL069W, strain vba3, stronger effect = lower value 0.988 | locus YCR088W, strain abp1, stronger effect = lower value 0.988 | locus YDL005C, strain med2, stronger effect = lower value 0.991 | locus YDL035C, strain GPR1, stronger effect = lower value 0.994 | locus YDL040C, strain nat1, stronger effect = lower value 0.993 | locus YDL074C, strain BRE1, stronger effect = lower value 1.01 | locus YDL101C, strain DUN1, stronger effect = lower value 0.985 | locus YDL134C, strain PPH21, stronger effect = lower value 0.997 | locus YDL185W, strain tfp1, stronger effect = lower value 0.967 | locus YDL192W, strain arf1, stronger effect = lower value 0.971 | locus YDR001C, strain nth1, stronger effect = lower value 0.988 | locus YDR069C, strain doa4, stronger effect = lower value 0.972 | locus YDR101C, strain arx1, stronger effect = lower value 0.983 | locus YDR137W, strain rgp1, stronger effect = lower value 1.01 | locus YDR150W, strain NUM1, stronger effect = lower value 0.993 | locus YDR159W, strain sac3, stronger effect = lower value 1.01 | locus YDR162C, strain NBP2, stronger effect = lower value 0.996 | locus YDR195W, strain ref2 0.941 | locus YDR297W, strain sur2, stronger effect = lower value 0.987 | locus YDR318W, strain mcm21, stronger effect = lower value 0.979 | locus YDR334W, strain swr1, stronger effect = lower value 1 | locus YDR335W, strain msn5, stronger effect = lower value 0.99 | locus YDR388W, stronger effect = lower value 0.969 | locus YDR392W, strain spt3, stronger effect = lower value 0.995 | locus YDR502C, strain sam2, stronger effect = lower value 0.993 | locus YEL003W, strain gim4, stronger effect = lower value 0.984 | locus YEL037C, strain rad23, stronger effect = lower value 1 | locus YEL061C, strain CIN8 (second series), stronger effect = lower value 0.988 | locus YEL061C, strain CIN8, stronger effect = lower value 0.992 | locus YER015W, strain faa2, stronger effect = lower value 1 | locus YER016W, strain bim1, stronger effect = lower value 0.987 | locus YER110C, stronger effect = lower value 0.974 | locus YER111C, strain swi4, stronger effect = lower value 0.972 | locus YER155C, strain BEM2 (second series), stronger effect = lower value 0.959 | locus YER155C, strain BEM2, stronger effect = lower value 0.993 | locus YER167W, strain BCK2, stronger effect = lower value 0.989 | locus YFR010W, strain ubp6, stronger effect = lower value 0.98 | locus YGL078C, strain dbp3, stronger effect = lower value 0.967 | locus YGL086W, strain mad1, stronger effect = lower value 0.984 | locus YGL167C, strain pmr1, stronger effect = lower value 0.987 | locus YGL173C, strain kem1, stronger effect = lower value 1 | locus YGL227W, strain vid30, stronger effect = lower value 0.979 | locus YGL240W, strain doc1, stronger effect = lower value 0.966 | locus YGL248W, strain PDE1, stronger effect = lower value 0.987 | locus YGL253W, strain hxk2, stronger effect = lower value 0.996 | locus YGR078C, strain PAC10, stronger effect = lower value 1.01 | locus YGR135W, strain pre9, stronger effect = lower value 0.974 | locus YGR229C, strain SMI1, stronger effect = lower value 1.01 | locus YGR252W, strain gcn5, stronger effect = lower value 1.08 | locus YHR013C, strain ard1, stronger effect = lower value 1 | locus YHR027C, strain rpn1, stronger effect = lower value 0.989 | locus YHR030C, strain SLT2, stronger effect = lower value 0.984 and 0.946 | locus YHR079C, strain IRE1 (second series), stronger effect = lower value 0.961 | locus YHR079C, strain IRE1, stronger effect = lower value 0.957 | locus YHR094C, strain hxt1, stronger effect = lower value 0.973 | locus YHR129C, strain ARP1, stronger effect = lower value 0.991 | locus YHR142W, strain chs7, stronger effect = lower value 1 | locus YHR200W, strain rpn10, stronger effect = lower value 0.973 | locus YIL066C, strain RNR3, stronger effect = lower value 0.994 | locus YIL073C, strain SPO22, stronger effect = lower value 0.952 | locus YIL125W, strain kgd1, stronger effect = lower value 0.97 | locus YIR030C, strain dcg1, stronger effect = lower value 0.976 | locus YJL092W, strain hpr5, stronger effect = lower value 0.982 | locus YJL095W, strain BCK1 (second series), stronger effect = lower value 0.987 | locus YJL095W, strain BCK1, stronger effect = lower value 0.99 and 0.992 | locus YJL115W, strain asf1, stronger effect = lower value 0.979 | locus YJL129C, strain trk1, stronger effect = lower value 0.973 | locus YJL134W, strain LCB3, stronger effect = lower value 0.985 | locus YJL154C, strain vps35, stronger effect = lower value 0.997 | locus YJL164C, strain tpk1, stronger effect = lower value 1.01 | locus YJL166W, strain qcr8, stronger effect = lower value 0.984 | locus YJL168C, strain set2, stronger effect = lower value 0.974 | locus YJL187C, strain SWE1 (second series), stronger effect = lower value 0.984 | locus YJR043C, strain POL32, stronger effect = lower value 0.976 | locus YJR066W, strain TOR1, stronger effect = lower value 0.934
